From PubChem
NS1 inh = influenza NS1 inhibition. Potency, µM (highest dose often 46.1 µM). 0.4% of 270,000 active; further: actives are rising curves; nearly all actives have a fitted effect of over 50% in size
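Recovery from NS1-induced slow growth read by OD600 in budding yeast switched to galactose assay medium (pH 6.0, -URA) at 1:100 dilution. Compound 23 nl per well; the matching strain lacking NS1 serves as control.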
Pf growth 48h = inhibits P. falciparum growth in the first generation, 48 h; P. falciparum luciferase growth in erythrocytes, 48 h; Potency, µM (highest dose often 28.7 µM), most hits filed as inhibitors; 5.9% of 310,000 active; AID 504832; active means well fitted inhibition curve with a large enough effect; inconclusive means small, poorly fitted or top-dose-only effect, or another doubt; inactive means no such curve, though single readings can be large or run the other way
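Luminescence readout; reporter = integrated firefly luciferase in P. falciparum. RBC culture at 2% hematocrit, 0.1% parasitemia final, 37 C/5% CO2; decreased signal taken as growth inhibition.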
Shiga inhibitor = blocks Shiga toxin action in Vero cells. inhibition, % at 38.7 µM. Vero cells, Shiga toxin protein synthesis inhibition reporter. 9.2% of 290,000 active. AID 2315; in the data active means inhibition mostly above about 28%, no sharp cut-off; inactive means mostly below about 43%
Cycloheximide cs = counter-screen hit for Shiga toxin inhibitors, cycloheximide; cell reporter, cycloheximide protein synthesis inhibition counterscreen; max response, %; 12% of 300,000 active; AID 2314; in the data active means max response mostly above about 13%, no sharp cut-off; inactive means mostly below about 14%; further: read at 38.3 µM for the half of the compounds with a filed dose
SARS PLP yeast = inhibitors of SARS-CoV papain-like protease in yeast; S. cerevisiae expressing SARS-CoV PLpro, growth rescue; Potency, µM (highest dose often 32.9 µM), hits mostly activators; 0.19% of 330,000 active; AID 485353; further: nearly all actives have a fitted effect of over 55% in size
Pf growth 96h = inhibits malaria parasite growth, 96 h | 6.9% of 320,000 active | P. falciparum luciferase reporter growth, 96 h | Potency, µM (highest dose often 28.7 µM), usual class: inhibitors; active means well fitted inhibition curve with a large enough effect; inconclusive means small, poorly fitted or top-dose-only effect, or another doubt; inactive means no such curve, though single readings can be large or run the other way
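Two parasite generations (96 h, 37 C, 5% CO2) of compound exposure in infected erythrocytes (0.05% parasitemia, 2% hematocrit). Luciferase-reporter P. falciparum; decreased luminescence indicates inhibited growth, aimed at apicoplast-acting delayed death.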
Each line names hits and unclear results; the compound was inactive in the other large screens; ! = a repeat was not active. A selection: hits, their analogues and other compounds. The true share with any hit is near 21%. Unless noted, the call rests on the fitted dose curve.

COc1ccccc1NC(=O)CSc1nnnn1-c1ccc2c(c1)OCO2	none (no result: Pf growth 96h)
Nc1c(C(=O)NCCc2ccc(Cl)cc2)sc2ccc(S(=O)(=O)N3CCCCC3)cc12	NS1 inh inconclusive, Pf growth 48h 10µM, Pf growth 96h inconclusive
Cc1ccc(N=C(NOC(=O)c2ccccc2)c2nonc2N)c(C)c1	Pf growth 48h inconclusive, Pf growth 96h 5.9µM
CCOc1cc(/C=C2\CN(C)C/C(=C\c3ccc(O)c(OCC)c3)C2=O)ccc1O	Cycloheximide cs 27, Pf growth 96h inconclusive
O=C(O)C(O)C(O)c1nc2ccccc2[nH]1 (stereo not given)	none (no result: NS1 inh)
O=C(CN1CCN(c2ccccc2F)CC1)c1ccc2cc[nH]c2c1	none (no result: Pf growth 48h)
O=C(N/N=C/c1cccn1-c1ccc([N+](=O)[O-])cc1)c1cccnc1	Pf growth 48h inconclusive, Pf growth 96h inconclusive
Nc1ccc(CCc2nc3ccccc3o2)cc1	Cycloheximide cs 28, Pf growth 96h inconclusive
CSCc1ccc(C(=O)Nc2ccc(C(N)=O)cc2)cc1	Shiga inhibitor 50.4, Cycloheximide cs 28.4
Cn1sc(=O)n(Cc2ccccc2)c1=O	none (no result: NS1 inh, Pf growth 48h, SARS PLP yeast, Pf growth 96h)
C(=N\Nc1ccccn1)/c1ccc2c(c1)OCCO2	Shiga inhibitor 33, Cycloheximide cs 35 (no result: NS1 inh)
Cc1ccc(-c2nc(-c3ccncc3)no2)cc1Cl	Shiga inhibitor 61.1, Cycloheximide cs 27.8
COc1cc(CN(C2CCCCC2C)S(=O)(=O)c2ccc(S(=O)(=O)NC3CC3)cc2)cc(OC)c1OC (stereo not given)	Pf growth 48h 8.28µM
Cc1ccc(C)c(S(=O)(=O)NCC(c2ccc3c(c2)OCO3)N2CCOCC2)c1 (stereo not given)	Pf growth 96h inconclusive (no result: NS1 inh, Shiga inhibitor, Cycloheximide cs)
COc1cc(CNCc2cc(OC)c(OC)c(OC)c2)cc(OC)c1	Pf growth 96h inconclusive
CCSc1nc2ccccc2n1CCOc1ccccc1	Pf growth 48h inconclusive, Shiga inhibitor 48, Cycloheximide cs 21, SARS PLP yeast inconclusive, Pf growth 96h inconclusive
Cc1cc(C)c2c(c1)-c1c(ssc1=S)C(C)(C)N2C(=O)CSc1nncn1C	Pf growth 48h 4.7µM, Pf growth 96h inconclusive
CC(C)(C)n1nnnc1CN(Cc1cccnc1)Cc1ccccc1Cl	Pf growth 48h 14.7µM (no result: Pf growth 96h)
Cc1nn(-c2cccc(Cl)c2)c2nc(-c3ccncc3)cc(C(=O)N3CCOCC3)c12	Pf growth 48h inconclusive, Pf growth 96h 6.6µM (no result: NS1 inh)
CCOC(=O)CSc1nc2cc(C(=O)NCc3ccco3)ccc2c(=O)n1C1CCCCC1	Pf growth 48h 5.9µM
CC(NC(=O)c1noc2c1CCCCC2)c1ccccc1 (stereo not given)	Shiga inhibitor 45, Cycloheximide cs 33, Pf growth 96h inconclusive
CC(=O)c1c(C)nn(-c2ccccc2)c1C	none
COc1cccc(C2=CC(c3ccc(OC)c(OC)c3)NC(=S)N2)c1 (stereo not given)	Pf growth 48h 10µM, Pf growth 96h inconclusive
Cc1cc(C(C)(C)C)cc(C)c1S(=O)(=O)N1CCN(C(=O)c2cc([N+](=O)[O-])c[nH]c2=O)CC1	Pf growth 48h inconclusive, Pf growth 96h inconclusive
CCN1C(=O)C(=O)N(CC(=O)N2CCN(c3ccccc3)CC2)C1=O	none (no result: NS1 inh, Shiga inhibitor, Cycloheximide cs)
CC(Oc1ccc(NC(=O)c2ccco2)cc1)C(=O)N1c2ccccc2CC1C (stereo not given)	Pf growth 48h inconclusive, Pf growth 96h 5.2µM
Cc1nc(SCC(=O)NC2CCS(=O)(=O)C2)c2c3c(sc2n1)CCCC3 (stereo not given)	none (no result: NS1 inh, Shiga inhibitor, Cycloheximide cs)
C[C@]12CCC(=O)C=C1CC[C@@H]1[C@@H]2[C@@H](O)C[C@@]2(C)[C@H]1CC[C@]2(O)C(=O)COC(=O)CCC(=O)O	Pf growth 48h 13µM!, Pf growth 96h 12µM!
O=C(CNC(=O)c1ccccc1)OCCCOC(=O)CNC(=O)c1ccccc1	none
COc1ccc(NC(=O)CN(C)C(=O)c2oc3ccccc3c2C)cc1	Pf growth 48h inconclusive, Pf growth 96h 3.7µM (no result: NS1 inh)
Cc1c(C(=O)OCC(=O)N(C)c2ccccc2)oc2ccccc12	Shiga inhibitor 50, Cycloheximide cs 28
Cc1oc(-c2cccc(Cl)c2)nc1CN1CCCC(C(=O)NCCCN2CCOCC2)C1 (stereo not given)	Pf growth 48h 12µM
Cc1ccc(C(=O)NC(=S)Nc2ccc3[nH]c(=O)[nH]c3c2)c(C)c1	Pf growth 96h inconclusive
COC(=O)C1=C(C)N(Cc2ccccc2)C(=NCc2cccc(Cl)c2)N[C@H]1c1cccc(F)c1	Pf growth 48h 8.3µM, Pf growth 96h inconclusive
CC1(C)NC(=O)N(CC(=O)OCC(=O)Nc2cc(S(=O)(=O)N3CCCCC3)ccc2Cl)C1=O	Pf growth 96h inconclusive
CSc1nc2nccc(-c3ccc(Oc4ccccc4)cc3)n2n1	Pf growth 48h inconclusive (no result: Pf growth 96h)
COC(=O)CC1(C(=O)OC)Oc2ccc(Br)cc2C(=O)N1c1cccc(Cl)c1Cl (stereo not given)	Pf growth 48h inconclusive, Pf growth 96h 13.1µM
CCCCC(=NCCc1c(C)[nH]c2ccccc12)C1=C(O)CC(c2ccccc2)CC1=O (stereo not given)	Pf growth 48h 9.28µM, Pf growth 96h inconclusive (no result: NS1 inh)
CC1CCCC(C)N1C(=O)Cn1c(SCC(=O)NCc2ccc3c(c2)OCO3)nc2ccccc21 (stereo not given)	Pf growth 48h 6.6µM
COc1ccccc1CNC(=O)CN(C)S(=O)(=O)c1ccc2c(c1)c(=O)n(C)c(=O)n2C	none
CCO[C@@H]1OC(C(=O)N2CCN(Cc3ccc4c(c3)OCO4)CC2)=C[C@H](C2CC2)[C@H]1CCCO	Pf growth 48h inconclusive, Pf growth 96h 3.3µM
COc1cc(OC)c(C(=O)OCC(=O)NC2CCCC2)cc1OC	none
Cc1cc(NC(=O)CSc2nnc(C(C)N(C)C)n2-c2ccc(F)cc2)no1 (stereo not given)	none (no result: NS1 inh)
Cc1ccsc1C(=O)Nc1nc2ccccc2[nH]1	Shiga inhibitor 75, Cycloheximide cs 28
Cc1c(NC(=O)C(C)N2C(=O)C3C4C=CC(C4)C3C2=O)c(=O)n(-c2ccccc2)n1C (stereo not given)	none (no result: Pf growth 48h)
COc1ccc(S(=O)(=O)n2ccc(-c3cnc(-c4ccccc4)s3)n2)cc1	NS1 inh inconclusive, Pf growth 48h inconclusive, Cycloheximide cs 17, Pf growth 96h inconclusive
O=C(Nc1ccc(NC(=O)c2ccc(Cl)c(S(=O)(=O)N3CCOCC3)c2)cc1)c1ccccc1	none
O=C(C1=C[C@H](c2ccc(C(F)(F)F)cc2)C[C@H](OCc2ccc(CO)cc2)O1)N1CCCCCCC1	Pf growth 48h inconclusive, Pf growth 96h 9.28µM
CCOC(=O)c1c(-c2ccccc2)csc1NC(=O)CSc1nnnn1C	Pf growth 48h 4.7µM (no result: Pf growth 96h)
CN1CCC2(CC1)Nc1nc(SCc3ccc(Cl)cc3)nn1C1=C2CN(C)CC1	Pf growth 48h 3.29µM, SARS PLP yeast inconclusive
COc1ccc(-n2c(C)c(C(C)=O)c(C(C)=O)c2C)cc1	none (no result: Pf growth 96h)
Cc1cccc2cc(CN(C(=O)c3cnccn3)C3CCCCC3)c(Cl)nc12	Pf growth 48h 4.15µM, Pf growth 96h inconclusive
COC(=O)c1ccc(-n2c(C)nc(=O)c(-c3ccccc3)c2C)cc1	Pf growth 48h inconclusive
O=C(Nc1ccc2c(c1)CCC2)C1COc2ccccc2O1 (stereo not given)	Shiga inhibitor 40, Cycloheximide cs 58, Pf growth 96h inconclusive
CCOC(=O)c1c(NC(=O)CSc2nncs2)sc(C)c1-c1ccccc1	Pf growth 96h inconclusive
O=C(Nc1ccccc1C(=O)O)c1ccccc1	none (no result: Pf growth 48h)
